{
  "source": "the supplement of paper PMC8728848",
  "binders": {"B1": {"name": "Mermaid1 (Stilbonema majum) (protein)", "chain": "MGSSHHHHHHSSGLVPRGSHMAASGWLRSPQGTVVKLYRRSLSWSKADEFCKDVDGRLVVDRTADMHLFLIKNVLKEKKSRVWVGLRRTAPHSRTWIWSDGTRQNEDDLDANLWLRDEPNDAAGEEECALFMYSPWEKAWGLNDYLCRGGCRSYQFICEKWIR"}},
  "experiment_in_all_cases": "glycan array binding signal (z-score within array); higher = stronger binding",
  "conditions_in_all_cases": "glycan notation: IUPAC condensed, linker removed",
  "key": {"[1]": {"target": "Gal(b1-4)GlcNAc(b1-3)Gal(b1-4)GlcNAc(b1-3)Gal(b1-4)GlcNAc(b1-3)Gal(b1-4)GlcNAc(b1-3)Gal(b1-4)GlcNAc(b1-2)Man(a1-3)[Gal(b1-4)GlcNAc(b1-3)Gal(b1-4)GlcNAc(b1-3)Gal(b1-4)GlcNAc(b1-3)Gal(b1-4)GlcNAc(b1-3)Gal(b1-4)GlcNAc(b1-2)Man(a1-6)]Man(b1-4)GlcNAc(b1-4)GlcNAc", "in_short": "(§1)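 Columns mapping to the same glycan were averaged after glycan names were converted to IUPAC-condensed notation. The data come from 3228 arrays in the Consortium for Functional Glycomics database, limited to those with an available protein sequence. Binding is reported as a within-array Z-score averaged across arrays of one protein sequence and across linkers.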"}, "[2]": {"target": "Gal(b1-4)GlcNAc(b1-3)Gal(b1-4)GlcNAc(b1-3)Gal(b1-4)GlcNAc(b1-3)Gal(b1-4)GlcNAc(b1-3)Gal(b1-4)GlcNAc(b1-2)Man(a1-3)[Gal(b1-4)GlcNAc(b1-3)Gal(b1-4)GlcNAc(b1-3)Gal(b1-4)GlcNAc(b1-3)Gal(b1-4)GlcNAc(b1-3)Gal(b1-4)GlcNAc(b1-2)Man(a1-6)]Man(b1-4)GlcNAc(b1-4)[Fuc(a1-6)]GlcNAc", "in_short": "as §1"}, "[3]": {"target": "Gal(b1-4)GlcNAc(b1-3)Gal(b1-4)GlcNAc(b1-3)[Gal(b1-4)GlcNAc(b1-3)Gal(b1-4)GlcNAc(b1-6)]GalNAc", "in_short": "as §1"}, "[4]": {"target": "Gal3S(b1-3)GlcNAc", "in_short": "as §1"}, "[5]": {"target": "Gal3S6S(b1-4)GlcNAc6S", "in_short": "as §1"}, "[6]": {"target": "Gal6P(b1-4)GlcNAc", "in_short": "as §1"}, "[7]": {"target": "GalNAc(b1-3)Gal(a1-6)Gal(b1-4)Glc", "in_short": "as §1"}, "[8]": {"target": "GalNAc(b1-4)GlcNAc(b1-2)Man", "in_short": "as §1"}, "[9]": {"target": "GalNAc3S(b1-4)[Fuc(a1-3)]GlcNAc", "in_short": "as §1"}, "[10]": {"target": "GlcA(b1-3)GlcNAc", "in_short": "as §1"}, "[11]": {"target": "GlcNAc(b1-2)Man(a1-3)[GlcNAc(b1-2)Man(a1-6)]Man(b1-4)GlcNAc(b1-4)GlcNAc", "in_short": "as §1"}, "[12]": {"target": "GlcNAc(b1-2)[GlcNAc(b1-4)]Man(a1-3)[GlcNAc(b1-4)][GlcNAc(b1-2)[GlcNAc(b1-6)]Man(a1-6)]Man(b1-4)GlcNAc(b1-4)[Fuc(a1-6)]GlcNAc", "in_short": "as §1"}, "[13]": {"target": "GlcNAc(b1-3)Gal(b1-3)GalNAc", "in_short": "as §1"}, "[14]": {"target": "GlcNAc(b1-3)Gal(b1-4)Glc", "in_short": "as §1"}, "[15]": {"target": "GlcNAc(b1-3)Gal(b1-4)GlcNAc", "in_short": "as §1"}, "[16]": {"target": "GlcNAc(b1-3)Gal(b1-4)GlcNAc(b1-3)Gal(b1-4)GlcNAc(b1-3)Gal(b1-4)GlcNAc(b1-2)Man(a1-3)[GlcNAc(b1-3)Gal(b1-4)GlcNAc(b1-3)Gal(b1-4)GlcNAc(b1-3)Gal(b1-4)GlcNAc(b1-2)Man(a1-6)]Man(b1-4)GlcNAc(b1-4)[Fuc(a1-6)]GlcNAc", "in_short": "as §1"}, "[17]": {"target": "GlcNAc(b1-3)Gal(b1-4)GlcNAc(b1-6)[GlcNAc(b1-3)Gal(b1-3)]GalNAc", "in_short": "as §1"}, "[18]": {"target": "Man(a1-2)Man(a1-3)[Man(a1-6)]Man(a1-6)[Man(a1-2)Man(a1-3)]Man(b1-4)GlcNAc(b1-4)GlcNAc", "in_short": "as §1"}, "[19]": {"target": "Man(b1-4)GlcNAc", "in_short": "as §1"}, "[20]": {"target": "Neu5Ac(a2-3)Gal(b1-3)GalNAc6S", "in_short": "as §1"}, "[21]": {"target": "Neu5Ac(a2-3)Gal(b1-3)GlcNAc6S", "in_short": "as §1"}, "[22]": {"target": "Neu5Ac(a2-3)Gal(b1-3)[Fuc(a1-4)]GlcNAc(b1-3)Gal(b1-4)[Fuc(a1-3)]GlcNAc", "in_short": "as §1"}, "[23]": {"target": "Neu5Ac(a2-3)Gal(b1-4)GlcNAc(b1-2)[Neu5Ac(a2-3)Gal(b1-4)GlcNAc(b1-4)]Man(a1-3)[GlcNAc(b1-4)][Neu5Ac(a2-3)Gal(b1-4)GlcNAc(b1-2)[Neu5Ac(a2-3)Gal(b1-4)GlcNAc(b1-6)]Man(a1-6)]Man(b1-4)GlcNAc(b1-4)GlcNAc", "in_short": "as §1"}, "[24]": {"target": "Neu5Ac(a2-3)Gal(b1-4)GlcNAc(b1-6)[Gal(b1-3)]GalNAc", "in_short": "as §1"}, "[25]": {"target": "Neu5Ac(a2-3)Gal(b1-4)[Fuc(a1-3)]GlcNAc(b1-3)Gal(b1-4)GlcNAc", "in_short": "as §1"}, "[26]": {"target": "Neu5Ac(a2-3)GalNAc", "in_short": "as §1"}, "[27]": {"target": "Neu5Ac(a2-6)Gal(b1-4)GlcNAc(b1-2)Man(a1-6)Man(b1-4)GlcNAc(b1-4)GlcNAc", "in_short": "as §1"}, "[28]": {"target": "Neu5Ac(a2-6)Gal(b1-4)GlcNAc(b1-3)Gal(b1-4)[Fuc(a1-3)]GlcNAc(b1-3)Gal(b1-4)[Fuc(a1-3)]GlcNAc", "in_short": "as §1"}, "[29]": {"target": "Neu5Ac(a2-8)Neu5Ac", "in_short": "as §1"}, "[30]": {"target": "Neu5Gc(a2-3)Gal(b1-3)GlcNAc", "in_short": "as §1"}, "[31]": {"target": "Neu5Gc(a2-8)Neu5Gc(a2-6)Gal(b1-4)GlcNAc", "in_short": "as §1"}},
  "note": "The sample as a whole holds a higher share of the strongest signals than the screen did.",
  "data": [
    {"binder": "B1", "values": [
      {"measurement": "glycan array binding signal (z-score)", "setting": "[1]", "result": 0.715},
      {"measurement": "glycan array binding signal (z-score)", "setting": "[2]", "result": -0.28},
      {"measurement": "glycan array binding signal (z-score)", "setting": "[3]", "result": -0.17},
      {"measurement": "glycan array binding signal (z-score)", "setting": "[4]", "result": 0.37},
      {"measurement": "glycan array binding signal (z-score)", "setting": "[5]", "result": -0.524},
      {"measurement": "glycan array binding signal (z-score)", "setting": "[6]", "result": -0.911},
      {"measurement": "glycan array binding signal (z-score)", "setting": "[7]", "result": -0.59},
      {"measurement": "glycan array binding signal (z-score)", "setting": "[8]", "result": 3.48},
      {"measurement": "glycan array binding signal (z-score)", "setting": "[9]", "result": 0.714},
      {"measurement": "glycan array binding signal (z-score)", "setting": "[10]", "result": -0.379},
      {"measurement": "glycan array binding signal (z-score)", "setting": "[11]", "result": -0.645},
      {"measurement": "glycan array binding signal (z-score)", "setting": "[12]", "result": -0.663},
      {"measurement": "glycan array binding signal (z-score)", "setting": "[13]", "result": -0.864},
      {"measurement": "glycan array binding signal (z-score)", "setting": "[14]", "result": 0.313},
      {"measurement": "glycan array binding signal (z-score)", "setting": "[15]", "result": -0.029},
      {"measurement": "glycan array binding signal (z-score)", "setting": "[16]", "result": 0.762},
      {"measurement": "glycan array binding signal (z-score)", "setting": "[17]", "result": -0.841},
      {"measurement": "glycan array binding signal (z-score)", "setting": "[18]", "result": -0.285},
      {"measurement": "glycan array binding signal (z-score)", "setting": "[19]", "result": 8.49},
      {"measurement": "glycan array binding signal (z-score)", "setting": "[20]", "result": 0.152},
      {"measurement": "glycan array binding signal (z-score)", "setting": "[21]", "result": 0.494},
      {"measurement": "glycan array binding signal (z-score)", "setting": "[22]", "result": 2.98},
      {"measurement": "glycan array binding signal (z-score)", "setting": "[23]", "result": -0.428},
      {"measurement": "glycan array binding signal (z-score)", "setting": "[24]", "result": 5.42},
      {"measurement": "glycan array binding signal (z-score)", "setting": "[25]", "result": -0.359},
      {"measurement": "glycan array binding signal (z-score)", "setting": "[26]", "result": -0.535},
      {"measurement": "glycan array binding signal (z-score)", "setting": "[27]", "result": -0.437},
      {"measurement": "glycan array binding signal (z-score)", "setting": "[28]", "result": -0.822},
      {"measurement": "glycan array binding signal (z-score)", "setting": "[29]", "result": -0.351},
      {"measurement": "glycan array binding signal (z-score)", "setting": "[30]", "result": -0.396},
      {"measurement": "glycan array binding signal (z-score)", "setting": "[31]", "result": 0.03}
    ]}
  ]
}
